# Target: GPX2
# Assay: pooled miR-30 sensor sort-seq; sequence = guide strand
# Settings: shRNA
# Further: reference of the scale not given here.
row,Sequence,sensor-assay potency score (higher = more potent)
1,TTGATGGTTGGGAAGGTGCGGC,-0.796
2,TTGCAGCTCGTTGAGCTGGGTG,-0.963
3,TTTTGGACAAGGGTGAAGGTGG,-0.672
4,TTGATGTCAGGCTCAATGTTGA,-0.614
5,TTGGACAAGGGTGAAGGTGGGC,0.00355

# Target: GRAMD1B
# Assay: as above
# Settings: shRNA
row,Sequence,sensor-assay potency score (higher = more potent)
1,TTTTTGGAGCTCAGTATCGTGG,-1.12
2,AACATCATCATATATGTCCTAT,-0.649
3,TTGTAGAAGAGCATCATGTTAA,-0.883
4,TATCGTGGTACTTTTGTTGGGA,0.623
5,TTGTGTAGAAGTAGTCATGGTA,0.548
6,TAACACATTATACCAACTCTGG,-0.853
7,TACATGGTCTGTGTCTCCCTGA,0.155
8,TTTTCTTCACTTTCCGACGTGT,0.0883
9,TTGTCTGTGCATCTCAGCCAAA,-1.36
10,TTGTCATTGAAGTCCAGTGAAG,-1.36
11,TTCTTGGAGCCTTAGACCCTGC,-0.896
12,TTGGTCTCTATGCTGCTCTTGG,-0.389
